# Assay results published in PubChem BioAssay (Tox21).
# Active and inactive are the calls of the source. Calls come from the whole dose curve; as a rule, active = well fitted curve in the direction sought with a large enough effect in the repeat runs; inconclusive = weak or mixed curves; inactive = flat fitted curve, though single readings scatter.
# Assay: qHTS assay to test for compound auto fluorescence at 460 nm (blue) in HEK293 cells (AID 720678)
# Settings: blue autofluorescence 405/460 nm; series mostly up to 91.3 µM; fluorescence, % of triamterene: at the top concentration
# From the text: National Center for Advancing Translational Sciences [NCATS]
# NIH Chemical Genomics Center [NCGC]
# U.S. Environmental Protection Agency [EPA]
# National Institutes of Environmental Health Sciences [NIEHS]
# National Toxicology Program [NTP]
# U.S. Food and Drug Administration [FDA]
# Compound auto fluorescence often interferes with screening of the compound library against various biological targets and signaling pathways. Some of these compounds may have fluorophoric properties. Such properties may interfere with the assay outputs resulting in false positives and/or negatives. To decrease such complications and ensure the compound activities are relevant in terms of biological response, the Tox21 10K compound library was screened for auto fluorescence.
# From the fluorophores used as reporter signals in our screening assays, the auto fluorescence equivalencies of compounds against three fluorophores have been evaluated: Triamterene, Fluorescein and Rose Bengal sodium for blue, green and red fluorescence, respectively. The fluorescence intensities were measured using Excitation/Emission wavelengths at 405/460nm, 485/535nm and 540/590nm for blue, green and red labels, respectively. This assay includes the blue fluorescence data.
# Tox21 Assay Protocol Summary:
# 2,000 HEK293 cells in 5 uL of culture medium containing 10% dialyzed FBS per well were dispensed into black wall/clear bottom 1536-well plates using a Multidrop Combi Dispenser (Thermo Scientific). The assay plates were incubated for 4-5 hr at 37C to allow cell attachment to the well bottom, followed by the transfer of 23 nL compound or DMSO vehicle by a pintool work station (Kalypsys, San Diego, CA). After the assay plates were incubated overnight at 37C and 5% CO2, fluorescence intensities in the assay plates were measured by an Envision (PerkinElmer, Shelton, CT) plate reader using three labels for measuring blue, green and red fluorescence at […] 460, 535 and 590nm respectively.
# % is set by controls: 0 for no effect and ±100 for the full control effect.
Structure (SMILES),outcome,"fluorescence, % of triamterene"
CC(C)(OOC(C)(C)c1ccccc1)c1ccccc1,inactive,
c1cc(OCC2CO2)ccc1Cc1ccc(OCC2CO2)cc1 (stereo not given),inactive,
N#CC(Br)Br,inactive,
Cc1cc(C)cc(C)c1,inactive,
c1ccc(P(c2ccccc2)c2ccccc2)cc1,inactive,
CC(C)Oc1cc(-n2nc(C(C)(C)C)oc2=O)c(Cl)cc1Cl,inactive,
CCN(N=O)C(N)=O,inactive,
CN(C)C(=O)Nc1ccc(Cl)cc1,inactive,
c1ccc(-c2cccc(-c3ccccc3)c2)cc1,inactive,
Oc1cc(Cl)ccc1Oc1ccc(Cl)cc1Cl,inactive,
Cc1ccc(OP(=O)(Oc2ccc(C)cc2)Oc2ccc(C)cc2)cc1,inactive,
COc1ccc(C(CN(C)C)C2(O)CCCCC2)cc1 (stereo not given),inactive,
c1ccc(NNc2ccccc2)cc1,inactive,
C=CCc1ccc(OC)cc1,inactive,
Oc1ccc(-c2ccccc2)cc1,inactive,
CCCCCc1cc(O)cc(O)c1,inactive,
NCc1cccnc1,inactive,
CCOP(=S)(OCC)O/N=C(\C#N)c1ccccc1,inactive,
C=C(C)C(=O)OCC1CO1 (stereo not given),inactive,
Cc1cc(Cl)ccc1OCCCC(=O)O,inactive,

Structure (SMILES),outcome,"fluorescence, % of triamterene"
CCCCOCCOP(=O)(OCCOCCCC)OCCOCCCC,inactive,
NNC(N)=S,inactive,
Nc1cccnc1,inactive,
CC(C)C(=O)OCC(C)(C)C(OC(=O)C(C)C)C(C)C (stereo not given),inactive,
CCN(CC)N=O,inactive,
Nc1ccc(Cl)cc1N,inactive,
O=C(CCl)c1ccccc1,inactive,
CC(C)=CC1C(C(=O)OCc2coc(Cc3ccccc3)c2)C1(C)C (stereo not given),inactive,
Oc1c(Cl)c(Cl)c(Cl)c(Cl)c1Cl,inactive,
C=C(C)[C@H]1Cc2c(ccc3c2O[C@@H]2COc4cc(OC)c(OC)cc4[C@@H]2C3=O)O1,inactive,
Nn1cnnc1,inactive,
C1=Cc2cccc3cccc1c23,,0.354% (inactive)
C#CCOS(=O)OC1CCCCC1Oc1ccc(C(C)(C)C)cc1 (stereo not given),inactive,
CCCCCCCCOC(=O)c1ccccc1C(=O)OCCCCCCCC,inactive,
COP(=S)(OC)Oc1cc(Cl)c(Cl)cc1Cl,inactive,
c1nc[nH]n1,inactive,
N#CCCCl,inactive,
CCCCN(CCCC)N=O,inactive,
CCOc1cc(Oc2ccc(C(F)(F)F)cc2Cl)ccc1[N+](=O)[O-],inactive,
CCCCC(CC)COC(=O)Cl (stereo not given),inactive,
